According to PubChem BioAssay (Tox21):
“And” between values parts separate entries of the source, which are not always exact repeats. Equal values may be shown once. Results filed as inconclusive are left out. The source made the active and inactive calls. The call rests on the fitted dose curve; in most records, active means well fitted curve in the direction sought with a large enough effect in the repeat runs; inconclusive means weak or mixed curves; inactive means no such curve, though single readings can be large; an effect the other way counts as inactive or inconclusive.

How the values were obtained:
[1] = qHTS RealTime-Glo MT Cell Viability Assay in HepG2 cells - 40 hour (AID 1224870); further: nearly all actives have a fitted effect of over 50% in size
Outline: (§1)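 HepG2 cells (600/well) mixed with RealTime-Glo MT reagent, settled 5 h at 37 C/5% CO2 before compound addition. Nonlytic NanoLuc luminescence from viable-cell prosubstrate reduction read repeatedly during 40 h treatment at 37 C.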

[2] = A CellTox Green Cytotoxicity Assay to monitor cytotoxicity in HEK293 cells - 40 hour (AID 1224871); further: nearly all actives have a fitted effect of over 45% in size
Outline: (§2)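 Each value comes from one timepoint of a single continuous run in which HEK293 cells with CellTox Green were exposed to compound for up to 40 h at 37 C, dye fluorescence rising with cell death.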

[3] = qHTS RealTime-Glo MT Cell Viability Assay in HEK293 cells - 16 hour (AID 1224872); further: nearly all actives have a fitted effect of over 50% in size; further: potency means the concentration at half of the fitted maximal effect
Outline: (§3)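 Assay medium contained NanoLuc luciferase plus cell-permeant prosubstrate, added with HEK293 cells at 600 cells/well. After 5 h at 37 C/5% CO2 compounds were added; plates stayed at 37 C for 40 h with serial luminescence reads.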

[4] = qHTS RealTime-Glo MT Cell Viability Assay in HepG2 cells - 8 hour (AID 1224873); further: nearly all actives have a fitted effect of over 55% in size
Outline: as §1

[5] = qHTS RealTime-Glo MT Cell Viability Assay in HEK293 cells - 40 hour (AID 1224874); conditions: RealTime-Glo luminescence; max response: active compounds read low; further: nearly all actives have a fitted effect of over 50% in size; further: potency means the concentration at half of the fitted maximal effect
Outline: (§4)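 qHTS format; HEK293 cells with NanoLuc/prosubstrate reagent, 37 C/5% CO2 for 5 h pre-dosing; compounds 23 nL in DMSO; luminescence at each time point reflects viable cells.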

[6] = A CellTox Green Cytotoxicity Assay to monitor cytotoxicity in HEK293 cells - 24 hour (AID 1224875); further: series mostly up to about 77 µM; nearly all actives have a fitted effect of over 45% in size
Outline: as §2

[7] = A CellTox Green Cytotoxicity Assay to monitor cytotoxicity in HepG2 cells - 16 hour (AID 1224876); further: nearly all actives have a fitted effect of over 45% in size
Outline: (§5)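 Continuous culture of HepG2 cells with a membrane-impermeant DNA dye; rising fluorescence marks dead cells. Compound exposure lasted up to 40 h at 37 C, with reads every 8 h from 0 h.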

[8] = qHTS RealTime-Glo MT Cell Viability Assay in HepG2 cells - 32 hour (AID 1224877); further: nearly all actives have a fitted effect of over 55% in size
Outline: (§6)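 qHTS, HepG2, 600 cells/well, RealTime-Glo (NanoLuc + prosubstrate) added with cells; 5 h preincubation; DMSO compound addition; 37 C; luminescence at 0/8/16/24/32/40 h.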

[9] = A CellTox Green Cytotoxicity Assay to monitor cytotoxicity in HepG2 cells - 24 hour (AID 1224878); further: nearly all actives have a fitted effect of over 45% in size; further: potency means the concentration at half of the fitted maximal effect
Outline: as §5

[10] = A CellTox Green Cytotoxicity Assay to monitor cytotoxicity in HepG2 cells - 40 hour (AID 1224879); further: nearly all actives have a fitted effect of over 40% in size; further: potency means the concentration at half of the fitted maximal effect
Outline: as §5

[11] = qHTS RealTime-Glo MT Cell Viability Assay in HEK293 cells - 0 hour (AID 1224880)
Outline: as §4

[12] = A CellTox Green Cytotoxicity Assay to monitor cytotoxicity in HEK293 cells - 32 hour (AID 1224881); further: nearly all actives have a fitted effect of over 40% in size
Outline: as §2

[13] = A CellTox Green Cytotoxicity Assay to monitor cytotoxicity in HepG2 cells - 0 hour (AID 1224882); further: nearly all actives have a fitted effect of over 35% in size
Outline: as §5

[14] = A CellTox Green Cytotoxicity Assay to monitor cytotoxicity in HepG2 cells - 32 hour (AID 1224883); further: nearly all actives have a fitted effect of over 50% in size; further: potency means the concentration at half of the fitted maximal effect
Outline: as §5

[15] = A CellTox Green Cytotoxicity Assay to monitor cytotoxicity in HEK293 cells - 8 hour (AID 1224884); further: nearly all actives have a fitted effect of over 35% in size
Outline: as §2

[16] = qHTS RealTime-Glo MT Cell Viability Assay in HepG2 cells - 16 hour (AID 1224885); further: nearly all actives have a fitted effect of over 50% in size
Outline: as §6

[17] = qHTS RealTime-Glo MT Cell Viability Assay in HEK293 cells - 24 hour (AID 1224886); further: nearly all actives have a fitted effect of over 50% in size; further: potency means the concentration at half of the fitted maximal effect
Outline: as §3

[18] = qHTS RealTime-Glo MT Cell Viability Assay in HEK293 cells - 8 hour (AID 1224887); further: nearly all actives have a fitted effect of over 50% in size; further: potency means the concentration at half of the fitted maximal effect
Outline: as §4

[19] = A CellTox Green Cytotoxicity Assay to monitor cytotoxicity in HEK293 cells - 16 hour (AID 1224888); further: nearly all actives have a fitted effect of over 35% in size
Outline: as §2

[20] = qHTS RealTime-Glo MT Cell Viability Assay in HepG2 cells - 0 hour (AID 1224889); further: nearly all actives have a fitted effect of over 50% in size
Outline: as §6
On the % scale 0 is the no-effect control and ±100 the full control effect.

CCC(=O)OC/C=C/c1ccccc1
inactive: Potency [1] | Potency [2] | Potency [3] | Potency [4] | max response [5] 1.64% and -7.61% | Potency [6] | Potency [7] | Potency [8] | Potency [9] | Potency [10] | Potency [11] | Potency [12] | Potency [13] | Potency [14] | Potency [15] | Potency [16] | Potency [17] | Potency [18] | Potency [19] | Potency [20]

CC(C)(CCl)c1ccccc1
inactive: Potency [1] | Potency [2] | Potency [3] | Potency [4] | max response [5] 4.77% | Potency [6] | Potency [7] | Potency [8] | Potency [9] | Potency [10] | Potency [11] | Potency [12] | Potency [13] | Potency [14] | Potency [15] | Potency [16] | Potency [17] | Potency [18] | Potency [20]

C[C@@H]1C[C@H]2[C@@H]3CCC4=CC(=O)C=C[C@]4(C)[C@@]3(F)[C@@H](O)C[C@]2(C)[C@H]1C(=O)CO
inactive: Potency [1] | Potency [2] | Potency [3] | Potency [4] | max response [5] -9.79% | Potency [6] | Potency [7] | Potency [8] | Potency [9] | Potency [10] | Potency [11] | Potency [12] | Potency [13] | Potency [14] | Potency [15] | Potency [16] | Potency [17] | Potency [18] | Potency [19]

CC1=NN(c2ccc(C(=O)O)cc2)C(=O)C1
inactive: Potency [1] | Potency [2] | Potency [3] | Potency [4] | max response [5] -25.1% | Potency [6] | Potency [7] | Potency [8] | Potency [9] | Potency [10] | Potency [11] | Potency [12] | Potency [13] | Potency [14] | Potency [15] | Potency [16] | Potency [17] | Potency [18] | Potency [19] | Potency [20]

CCn1nc(C)c2c1C(=O)NCC(c1ccc(O)cc1)=N2
inactive: Potency [1] | Potency [2] | Potency [3] | Potency [4] | max response [5] 0.626% | Potency [6] | Potency [7] | Potency [8] | Potency [9] | Potency [10] | Potency [11] | Potency [12] | Potency [13] | Potency [14] | Potency [15] | Potency [16] | Potency [17] | Potency [18] | Potency [19] | Potency [20]

Brc1cc(-c2ccc(Br)c(Br)c2Br)cc(Br)c1Br
inactive: Potency [1] | Potency [2] | Potency [3] | Potency [4] | max response [5] 4.87% | Potency [6] | Potency [7] | Potency [8] | Potency [9] | Potency [10] | Potency [11] | Potency [12] | Potency [13] | Potency [14] | Potency [15] | Potency [16] | Potency [17] | Potency [18] | Potency [19]

COc1ccc(CCC(=O)c2c(O)cc(O[C@@H]3O[C@H](CO)[C@@H](O)[C@H](O)[C@H]3O[C@@H]3O[C@@H](C)[C@H](O)[C@@H](O)[C@H]3O)cc2O)cc1O
inactive: Potency [1] | Potency [2] | Potency [3] | Potency [4] | max response [5] 12.3% | Potency [6] | Potency [7] | Potency [8] | Potency [9] | Potency [10] | Potency [11] | Potency [12] | Potency [13] | Potency [14] | Potency [15] | Potency [16] | Potency [17] | Potency [18] | Potency [19] | Potency [20]

CCOC(=O)c1ccccc1C
inactive: Potency [1] | Potency [2] | Potency [3] | Potency [4] | max response [5] -14.1% | Potency [6] | Potency [7] | Potency [8] | Potency [9] | Potency [10] | Potency [11] | Potency [12] | Potency [13] | Potency [14] | Potency [15] | Potency [16] | Potency [17] | Potency [18] | Potency [19] | Potency [20]

OC(CCCN1CCCCC1)(c1ccccc1)c1ccccc1
inactive: Potency [1] | Potency [2] | Potency [3] | Potency [4] | max response [5] 0.842% | Potency [6] | Potency [7] | Potency [8] | Potency [9] | Potency [10] | Potency [11] | Potency [12] | Potency [13] | Potency [14] | Potency [15] | Potency [16] | Potency [17] | Potency [18] | Potency [19]

Nc1ccc(C(=O)OCCCOC(=O)c2ccc(N)cc2)cc1
active: Potency [3] 49 µM | Potency [5] 38.9 µM | Potency [17] 43.6 µM
inactive: Potency [1] | Potency [2] | Potency [4] | Potency [6] | Potency [7] | Potency [8] | Potency [9] | Potency [10] | Potency [11] | Potency [12] | Potency [13] | Potency [14] | Potency [15] | Potency [16] | Potency [19] | Potency [20]

CC(C)c1nnc2ccc(-c3ocnc3-c3cc(F)ccc3F)cn12
active: Potency [3] 17.4 µM | Potency [5] 19.5 µM | Potency [17] 19.5 µM | Potency [18] 19.5 µM
inactive: Potency [1] | Potency [2] | Potency [4] | Potency [6] | Potency [7] | Potency [8] | Potency [9] | Potency [10] | Potency [11] | Potency [12] | Potency [13] | Potency [14] | Potency [15] | Potency [16] | Potency [19] | Potency [20]

COC(=O)c1cc(Cl)ccc1NS(=O)(=O)C(F)(F)F
inactive: Potency [1] | Potency [2] | Potency [3] | Potency [4] | max response [5] 2.62% | Potency [6] | Potency [7] | Potency [8] | Potency [9] | Potency [10] | Potency [11] | Potency [12] | Potency [13] | Potency [14] | Potency [15] | Potency [16] | Potency [17] | Potency [18] | Potency [19]

Cc1ccc(S)cc1
active: Potency [9] 17.4 µM | Potency [10] 17.4 µM | Potency [14] 17.4 µM
inactive: Potency [1] | Potency [2] | Potency [3] | Potency [4] | max response [5] 4.48% | Potency [6] | Potency [7] | Potency [8] | Potency [11] | Potency [12] | Potency [13] | Potency [15] | Potency [16] | Potency [17] | Potency [18] | Potency [19] | Potency [20]
